Measured values taken from the supplement of paper PMC10849652.
Of roughly 7,900 targets only a part is listed; those with a hit were picked by preference. About 0.6% of all pairs of compound and target were hits. A number with no mark means an inactive call.

Columns and labels:
Experiment in all cases: log2 fold change, soluble protein after heating vs DMSO (PISA); higher = thermal stabilisation; K562 cells, 10 uM, 30 min; active = over 0.2 and 3.5 SD of the protein, either way, in both replicates (recomputed)
[1] = compound: COC1=CC=C(C=C1)CN2C=CC3=C2C=C(C=C3)C(=O)NO
How it was run: (§1)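 Soluble protein was quantified by TMTpro 16plex LC-MS/MS after channel sums were equalised. It was obtained as the supernatant after 21,000xg for 90 min from pooled aliquots of K562 cells (2×10^6 cells/mL, 10 μM compound, 30 min) heated for 3 min across 48°C-58°C and extracted in PBS with 0.5% NP-40 at 4°C. Thermal stability values are relative to control samples and come from duplicates. They are given as log2 fold changes.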

filanesib = compound: CON(C)C(=O)N1N=C(c2cc(F)ccc2F)S[C@@]1(CCCN)c1ccccc1 [filanesib]
How it was run: as §1

zotarolimus = compound: CO[C@H]1C[C@@H]2CC[C@@H](C)[C@@](O)(O2)C(=O)C(=O)N2CCCC[C@H]2C(=O)O[C@H]([C@H](C)C[C@@H]2CC[C@H](n3cnnn3)[C@H](OC)C2)CC(=O)[C@H](C)/C=C(\C)[C@@H](O)[C@@H](OC)C(=O)[C@H](C)C[C@H](C)/C=C/C=C/C=C/1C [zotarolimus]
How it was run: as §1

idasanutlin = compound: COc1cc(C(=O)O)ccc1NC(=O)[C@@H]1N[C@@H](CC(C)(C)C)[C@](C#N)(c2ccc(Cl)cc2F)[C@H]1c1cccc(Cl)c1F [idasanutlin]
How it was run: as §1

alisertib = compound: COc1cc(Nc2ncc3c(n2)-c2ccc(Cl)cc2C(c2c(F)cccc2OC)=NC3)ccc1C(=O)O [alisertib]
How it was run: as §1

[2] = compound: COc1cc2nc(-c3cc(F)ccc3O)nc(N[C@@H]3CNC[C@H]3C(C)(C)O)c2cc1OC
How it was run: as §1

gefitinib = compound: COc1cc2ncnc(Nc3ccc(F)c(Cl)c3)c2cc1OCCCN1CCOCC1 [gefitinib]
How it was run: as §1

[3] = compound: COc1cccc2cc(-c3nc([C@H]4CC[C@H](C(=O)O)CC4)n4ncnc(N)c34)[nH]c12
How it was run: as §1

lapatinib = compound: CS(=O)(=O)CCNCc1ccc(-c2ccc3ncnc(Nc4ccc(OCc5cccc(F)c5)c(Cl)c4)c3c2)o1 [lapatinib]
How it was run: as §1

pictilisib = compound: CS(=O)(=O)N1CCN(Cc2cc3nc(-c4cccc5[nH]ncc45)nc(N4CCOCC4)c3s2)CC1 [pictilisib]
How it was run: as §1

Chain of UniProt O43847 (O43847 whole entry, looked up): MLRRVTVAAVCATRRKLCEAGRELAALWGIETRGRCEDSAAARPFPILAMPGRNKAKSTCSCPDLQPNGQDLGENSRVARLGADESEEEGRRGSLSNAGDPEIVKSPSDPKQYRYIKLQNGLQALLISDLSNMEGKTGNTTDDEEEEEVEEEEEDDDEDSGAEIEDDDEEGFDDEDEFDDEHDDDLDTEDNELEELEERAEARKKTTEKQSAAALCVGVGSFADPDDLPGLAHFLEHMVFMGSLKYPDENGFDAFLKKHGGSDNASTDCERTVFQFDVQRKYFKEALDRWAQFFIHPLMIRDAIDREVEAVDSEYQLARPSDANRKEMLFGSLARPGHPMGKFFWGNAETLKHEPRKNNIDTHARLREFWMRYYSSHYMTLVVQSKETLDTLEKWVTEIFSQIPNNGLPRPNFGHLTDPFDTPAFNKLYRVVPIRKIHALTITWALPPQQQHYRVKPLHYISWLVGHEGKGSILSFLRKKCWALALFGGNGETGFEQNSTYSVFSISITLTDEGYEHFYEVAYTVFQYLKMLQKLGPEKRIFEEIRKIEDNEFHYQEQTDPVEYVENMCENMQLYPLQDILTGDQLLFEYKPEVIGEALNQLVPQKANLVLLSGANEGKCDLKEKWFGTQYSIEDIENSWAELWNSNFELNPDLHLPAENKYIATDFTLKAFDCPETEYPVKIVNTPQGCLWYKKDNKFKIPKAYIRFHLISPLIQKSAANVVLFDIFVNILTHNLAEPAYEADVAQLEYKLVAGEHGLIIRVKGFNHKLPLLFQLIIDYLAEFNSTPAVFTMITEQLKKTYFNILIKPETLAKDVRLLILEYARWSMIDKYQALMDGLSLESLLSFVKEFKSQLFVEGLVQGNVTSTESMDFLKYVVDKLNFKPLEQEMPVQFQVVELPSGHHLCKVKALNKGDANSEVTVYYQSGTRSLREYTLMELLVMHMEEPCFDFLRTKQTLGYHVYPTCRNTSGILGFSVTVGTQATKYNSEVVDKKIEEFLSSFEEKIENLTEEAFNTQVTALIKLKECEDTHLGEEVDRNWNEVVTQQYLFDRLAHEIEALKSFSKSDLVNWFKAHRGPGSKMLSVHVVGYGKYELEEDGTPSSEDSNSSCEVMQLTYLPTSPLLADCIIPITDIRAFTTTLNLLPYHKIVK
Chain of UniProt O43809 (O43809 whole entry, looked up): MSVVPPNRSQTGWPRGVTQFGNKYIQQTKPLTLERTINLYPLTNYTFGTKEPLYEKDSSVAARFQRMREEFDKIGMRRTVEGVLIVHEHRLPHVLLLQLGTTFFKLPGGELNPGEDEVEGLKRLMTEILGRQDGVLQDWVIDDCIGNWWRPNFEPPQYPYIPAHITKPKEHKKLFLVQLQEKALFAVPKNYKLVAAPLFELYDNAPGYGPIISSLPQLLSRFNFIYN
Chain of UniProt Q8NCE2 (Q8NCE2 whole entry, looked up): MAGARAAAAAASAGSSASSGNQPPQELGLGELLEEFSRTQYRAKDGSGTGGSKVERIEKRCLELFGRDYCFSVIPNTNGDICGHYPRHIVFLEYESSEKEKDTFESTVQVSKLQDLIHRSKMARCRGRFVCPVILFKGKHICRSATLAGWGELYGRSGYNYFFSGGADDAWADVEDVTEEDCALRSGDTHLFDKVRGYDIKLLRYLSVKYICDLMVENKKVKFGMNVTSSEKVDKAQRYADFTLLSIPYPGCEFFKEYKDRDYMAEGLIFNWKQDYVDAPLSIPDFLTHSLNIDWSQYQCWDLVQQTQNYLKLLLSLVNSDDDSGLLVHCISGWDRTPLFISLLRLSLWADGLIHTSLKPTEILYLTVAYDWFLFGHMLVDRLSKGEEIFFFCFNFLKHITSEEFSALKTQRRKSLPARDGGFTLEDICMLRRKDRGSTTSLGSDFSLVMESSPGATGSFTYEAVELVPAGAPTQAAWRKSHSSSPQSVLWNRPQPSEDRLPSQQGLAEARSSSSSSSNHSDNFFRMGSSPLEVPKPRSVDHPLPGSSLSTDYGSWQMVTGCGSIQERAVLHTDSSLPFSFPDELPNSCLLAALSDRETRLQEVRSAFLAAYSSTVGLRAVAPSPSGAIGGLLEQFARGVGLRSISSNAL
Chain of UniProt Q13469 (Q13469 whole entry, looked up): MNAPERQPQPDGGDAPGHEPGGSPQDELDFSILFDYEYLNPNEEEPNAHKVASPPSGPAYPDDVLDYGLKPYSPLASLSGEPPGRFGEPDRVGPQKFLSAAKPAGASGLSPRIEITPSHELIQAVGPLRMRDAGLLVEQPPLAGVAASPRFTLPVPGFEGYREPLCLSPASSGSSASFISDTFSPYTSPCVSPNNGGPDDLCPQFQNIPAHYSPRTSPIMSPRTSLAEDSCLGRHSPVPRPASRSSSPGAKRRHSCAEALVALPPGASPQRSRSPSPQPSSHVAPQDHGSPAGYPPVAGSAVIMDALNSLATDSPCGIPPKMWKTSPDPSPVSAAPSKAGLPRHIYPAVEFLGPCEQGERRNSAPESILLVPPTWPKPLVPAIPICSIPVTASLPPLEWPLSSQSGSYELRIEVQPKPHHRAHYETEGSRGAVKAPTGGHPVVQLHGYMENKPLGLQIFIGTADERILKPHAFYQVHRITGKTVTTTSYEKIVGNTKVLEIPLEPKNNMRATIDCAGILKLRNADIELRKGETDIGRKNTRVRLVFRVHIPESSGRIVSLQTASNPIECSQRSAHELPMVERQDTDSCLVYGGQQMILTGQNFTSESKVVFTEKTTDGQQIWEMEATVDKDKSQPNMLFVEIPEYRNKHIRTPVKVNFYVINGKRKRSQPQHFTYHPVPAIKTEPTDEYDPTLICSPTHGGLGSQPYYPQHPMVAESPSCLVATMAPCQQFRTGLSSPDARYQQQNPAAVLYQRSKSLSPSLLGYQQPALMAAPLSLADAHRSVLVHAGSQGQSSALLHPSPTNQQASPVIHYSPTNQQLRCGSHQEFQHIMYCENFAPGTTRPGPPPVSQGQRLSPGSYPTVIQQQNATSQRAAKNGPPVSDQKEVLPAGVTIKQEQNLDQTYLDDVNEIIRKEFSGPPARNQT
Chain of UniProt Q16656 (Q16656 whole entry, looked up): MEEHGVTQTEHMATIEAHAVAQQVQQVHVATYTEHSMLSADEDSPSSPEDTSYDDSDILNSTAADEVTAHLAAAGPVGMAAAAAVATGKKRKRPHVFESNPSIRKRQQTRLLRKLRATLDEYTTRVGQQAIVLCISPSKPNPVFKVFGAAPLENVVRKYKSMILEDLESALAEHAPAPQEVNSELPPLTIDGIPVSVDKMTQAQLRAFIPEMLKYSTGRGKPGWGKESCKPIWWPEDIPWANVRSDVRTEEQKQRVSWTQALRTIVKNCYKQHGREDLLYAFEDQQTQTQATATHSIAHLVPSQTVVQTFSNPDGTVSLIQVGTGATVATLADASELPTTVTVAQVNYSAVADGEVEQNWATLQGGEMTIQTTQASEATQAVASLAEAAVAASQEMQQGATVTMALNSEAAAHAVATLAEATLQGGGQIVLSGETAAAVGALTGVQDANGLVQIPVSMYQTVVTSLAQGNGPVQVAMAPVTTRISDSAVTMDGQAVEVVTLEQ
Chain of UniProt Q9UI09 (Q9UI09 whole entry, looked up): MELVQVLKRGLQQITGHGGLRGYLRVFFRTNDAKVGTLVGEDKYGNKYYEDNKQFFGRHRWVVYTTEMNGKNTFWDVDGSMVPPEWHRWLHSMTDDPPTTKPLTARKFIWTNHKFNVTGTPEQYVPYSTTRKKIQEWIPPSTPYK
Chain of UniProt P22059 (P22059 whole entry, looked up): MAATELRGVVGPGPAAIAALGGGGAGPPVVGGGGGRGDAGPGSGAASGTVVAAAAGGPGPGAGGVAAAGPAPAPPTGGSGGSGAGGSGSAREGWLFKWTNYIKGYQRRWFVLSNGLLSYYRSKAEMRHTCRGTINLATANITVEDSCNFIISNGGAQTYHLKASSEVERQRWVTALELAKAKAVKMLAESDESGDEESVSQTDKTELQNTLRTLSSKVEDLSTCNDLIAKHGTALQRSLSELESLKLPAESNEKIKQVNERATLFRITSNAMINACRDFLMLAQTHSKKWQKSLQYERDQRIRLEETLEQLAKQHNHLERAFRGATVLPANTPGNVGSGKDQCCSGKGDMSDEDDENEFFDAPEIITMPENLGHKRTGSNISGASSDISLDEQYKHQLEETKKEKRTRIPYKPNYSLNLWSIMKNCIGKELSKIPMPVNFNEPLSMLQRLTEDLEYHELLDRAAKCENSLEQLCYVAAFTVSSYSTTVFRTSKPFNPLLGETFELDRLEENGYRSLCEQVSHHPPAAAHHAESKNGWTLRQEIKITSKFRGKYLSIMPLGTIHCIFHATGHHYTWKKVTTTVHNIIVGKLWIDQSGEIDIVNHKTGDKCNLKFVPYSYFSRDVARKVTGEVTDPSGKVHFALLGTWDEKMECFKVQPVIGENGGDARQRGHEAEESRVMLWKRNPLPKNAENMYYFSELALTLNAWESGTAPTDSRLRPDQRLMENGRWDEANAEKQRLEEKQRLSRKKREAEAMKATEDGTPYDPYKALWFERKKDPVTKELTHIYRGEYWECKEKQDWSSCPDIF
Chain of UniProt P56556 (P56556 whole entry, looked up): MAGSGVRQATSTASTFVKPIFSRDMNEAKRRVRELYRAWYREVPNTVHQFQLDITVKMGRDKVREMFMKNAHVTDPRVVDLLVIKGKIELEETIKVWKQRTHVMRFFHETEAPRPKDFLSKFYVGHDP
Chain of UniProt Q8WUY8 (Q8WUY8 whole entry, looked up): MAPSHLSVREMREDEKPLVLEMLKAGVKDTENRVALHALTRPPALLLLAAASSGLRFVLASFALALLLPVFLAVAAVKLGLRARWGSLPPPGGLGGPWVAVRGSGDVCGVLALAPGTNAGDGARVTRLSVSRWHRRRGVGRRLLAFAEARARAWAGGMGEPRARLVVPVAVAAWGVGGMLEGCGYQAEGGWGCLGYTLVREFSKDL
Chain of UniProt O00217 (O00217 whole entry, looked up): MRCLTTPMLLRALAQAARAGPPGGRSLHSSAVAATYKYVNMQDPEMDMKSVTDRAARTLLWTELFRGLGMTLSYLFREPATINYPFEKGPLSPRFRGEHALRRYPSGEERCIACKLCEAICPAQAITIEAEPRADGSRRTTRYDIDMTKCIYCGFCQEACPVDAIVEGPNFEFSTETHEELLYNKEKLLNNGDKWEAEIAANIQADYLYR

Target	log2 fold change [1]	log2 fold change (filanesib)	log2 fold change (zotarolimus)	log2 fold change (idasanutlin)	log2 fold change (alisertib)	log2 fold change [2]	log2 fold change (gefitinib)	log2 fold change [3]	log2 fold change (lapatinib)	log2 fold change (pictilisib)
MRPS21 (UniProt P82921)	0.007	0.032	0.026	-0.293	0.043	-0.053	0.019	0.021	0.261	–
MOV10 (UniProt Q9HCE1)	-0.048	0.155	-0.005	0.071	-0.073	-0.021	0.002	-0.1	0.073	-0.048
MITD1 (UniProt Q8WV92)	0.059	0.004	-0.068	-0.058	0.018	-0.013	-0.018	0.063	0.004	-0.121
NAT14 (UniProt Q8WUY8)	0.151	-0.001	0.107	-0.041	-0.013	-0.086	-0.016	0.12	0.081	–
NT5DC1 (UniProt Q5TFE4)	0.016	-0.067	0.019	-0.122	-0.015	0.04	0.018	0.02	0.074	0.097
MT-ATP6 (UniProt P00846)	-0.018	-0.036	-0.022	-0.084	-0.05	0.133	0.05	0.055	-0.105	0.208
NUP85 (UniProt Q9BW27)	0.01	-0.009	-0.022	0.016	-0.061	-0.038	0.025	0.043	-0.042	0.049
OSBP (UniProt P22059)	-0.018	0.009	0.007	-0.019	-0.046	0.086	0.019	-0.009	0	0.004
NMNAT1 (UniProt Q9HAN9)	-0.168	0.354	-0.023	0.154	-0.115	0.132	-0.022	-0.102	0.018	-0.014
PAFAH1B3 (UniProt Q15102)	-0.01	-0.024	0.037	-0.033	-0.044	0.03	0.043	0.057	-0.054	0.079
NOL11 (UniProt Q9H8H0)	-0.029	0	0.005	-0.046	-0.017	0.067	-0.008	0.056	0.005	0.025
NCK1 (UniProt P16333)	0.049	-0.054	0.13	-0.001	-0.127	-0.165	0.002	-0.024	-0.066	–
MTMR14 (UniProt Q8NCE2)	0.007	0.026	-0.04	0.02	-0.04	0.069	-0.02	0.017	-0.075	0.083
NRDC isoform 2 (UniProt O43847)	0	-0.038	0.005	-0.026	0.013	0.076	-0.022	-0.001	-0.019	-0.029
NDUFA6 (UniProt P56556)	0.097	-0.035	0.05	-0.383 (active)	0.044	0.048	-0.004	0.068	0.097	0.087
MRPL46 (UniProt Q9H2W6)	-0.019	0.068	0.1	-0.012	-0.063	-0.088	0.005	-0.029	0.082	0.011
NMT2 (UniProt O60551)	-0.064	-0.018	0.019	-0.062	-0.096	0.082	-0.069	-0.046	-0.047	0.087
NNT (UniProt Q13423)	-0.008	-0.08	0.015	-0.076	-0.041	0.037	0.016	0.031	-0.031	-0.01
NPEPPS (UniProt P55786)	0.22 (active)	-0.056	0.338 (active)	-0.072	-0.017	0.037	-0.026	0.066	-0.002	-0.001
NRF1 isoform 4 (UniProt Q16656)	0.048	-0.054	0.098	0.03	-0.077	-0.135	0.03	0.019	-0.078	0.167
NDUFA12 (UniProt Q9UI09)	-0.011	-0.071	0.002	-0.213	0.019	-0.167	-0.086	0.056	-0.04	0.023
NFATC2 (UniProt Q13469)	0.015	0.161	-0.084	0.058	0.147	-0.036	0.031	-0.152	-0.001	-0.029
NUDT21 (UniProt O43809)	-0.003	0.027	0.013	0.006	-0.077	0.102	-0.019	0.031	-0.019	0.017
NDUFS8 (UniProt O00217)	-0.07	-0.122	-0.003	-0.147	-0.15	-0.069	-0.028	0.081	0.01	0.018
MT-ND1 (UniProt P03886)	-0.051	0.053	0.131	-0.141	-0.015	-0.152	0.1	0.051	-0.113	–
NAA11 (UniProt Q9BSU3)	0.077	-0.026	-0.022	0.037	-0.066	0.13	0.037	0.116	-0.085	–
MND1 (UniProt Q9BWT6)	-0.037	-0.057	-0.077	0.099	0.062	-0.235	-0.193	0.03	-0.025	0.032
MPHOSPH10 (UniProt O00566)	-0.139	0.561 (active)	0.053	0.271	-0.061	-0.166	0.026	-0.031	0.174	-0.105
NPC1L1 (UniProt Q9UHC9)	-0.177	-0.099	-0.09	-0.041	-0.144	0.079	0.557	0.106	-0.105	–
NME1 isoform 2 (UniProt P15531)	0.017	0.007	0.001	0.022	0.062	0.021	-0.063	0.141	-0.009	0.666 (active)
